Compound activity from PubChem BioAssay.
TROY signal inh = inhibitors of TROY-driven NF-kB signaling, primary screen, Q293 LMP1-TROYcd cells, NF-kB luciferase, uHTS | inhibition, % at 10 µM | 360,000 compounds, 0.98% hits | Q293 LMP1-TROYcd NF-kB luciferase reporter, 4 h;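 active means compounds whose plate-normalised and pattern-corrected inhibition of the luciferase reporter signal at the single screening dose is 50% or more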
CF NFkB block = inhibitors of PAF-induced NF-kB signaling, primary screen, cell-based, GFP fluorescence, uHTS; KKLEB NF-kB-GFP reporter, GFP fluorescence overnight; inhibition, % at 5 µM; 360,000 compounds, 0.86% hits; AID 588850, 2011;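 active means at least 50% inhibition at 5 µM, scaled per plate between neutral and stimulator controls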;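 further: PAF is a Pseudomonas aeruginosa culture filtrate used as stimulus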
HIF-2a inh = HIF-2a reporter inhibitors, primary screen, luminescence, 786-0 RCC cells; 360,000 compounds, 0.72% hits; 786-0 RCC cells HIF-2a reporter, luciferase luminescence, overnight; inhibition, % at 18.8 µM;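 active means inhibition of the luminescence signal of 40% or more relative to plate controls, in a single-dose primary screen at 18.75 µM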
Peg3 promoter = Peg3 promoter-driven luciferase inhibitors, primary screen, cell-based, HeLa, luciferase luminescence; AID 588405, 2011; inhibition, % at 20 µM; HeLa PEG-Prom luciferase reporter, overnight; 360,000 compounds, 1.7% hits;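 active means inhibition of at least 50% at 20 µM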
KKLEB cytotox = cytotoxicity in KKLEB CF airway cells, primary screen, cytotoxicity control for CF NF-kB inhibitor project, cell-based, uHTS, fluorescence assay plates; KKLEB CF airway cells viability, ATPlite luminescence, overnight; hits give low values; cells stimulated with P. aeruginosa culture filtrate; 360,000 compounds, 0.36% hits; activity change (cytotoxicity), % at 5 µM; AID 602141, 2011;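 active means corrected activity change at or below -50% at 5 µM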
TWEAK Fn14 block = inhibitors of TWEAK-Fn14 signaling, primary screen, luciferase reporter cells, uHTS; TWEAK-stimulated Fn14 reporter cells, luciferase luminescence, 8 h; inhibition, % at 10 µM; 360,000 compounds, 2% hits; in the data active means inhibition above about 50%
Numbers stand for hits; i = inactive; nt = no result shown; ! = not active in a repeat. A selection: hits, their analogues and other compounds. The true share with any hit is near 3.9%.

SMILES	TROY signal inh	CF NFkB block	HIF-2a inh	Peg3 promoter	KKLEB cytotox	TWEAK Fn14 block
O=C(Nc1ccc2ccccc2n1)c1ccccc1Cl	i	i	i	i	i	i
CCOc1ccc(NS(=O)(=O)c2cnc(Cl)c(Cl)c2)cc1	i	i	i	i	i	53
C[C@@H]1CN([C@@H](C)CO)C(=O)c2cc(NC(=O)Nc3cccc4ccccc34)ccc2O[C@@H](C)CCCCO[C@H]1CN(C)C(=O)c1ccccc1	i	i	i	i	i	i
CC(O)c1cccc(NC(=O)CC(c2ccccc2)c2ccccc2)c1 (configuration not stated)	i	i	i	i	i	86.4
Cc1csc2ncnc(N3CCN(C(=S)Nc4ccc(C(F)(F)F)cc4)CC3)c12	i	i	i	i	i	51
CC(C)CCSc1cc(NCCO)c([N+](=O)[O-])c2nonc12	i	i	i	i	i	i
c1coc(-c2ccc3nncn3c2)c1	i	i	i	i	i	i
C/C(=N\Nc1cccc2cccnc12)c1ccc(N)cc1	62	i	i	i	i	i
CCCCN1C(=O)/C(=C/C=C2\Oc3ccccc3N2CC)SC1=S	i	i	i	i	i	i
NC(=S)N=Nc1c(O)n(Cc2ccc(Br)cc2)c2ccccc12	i	i	i	i	-52	i
N#Cc1c(NC(=O)c2nc3ncccn3n2)sc2c1CCCCC2	i	i	i	i	i	70.5
COc1cccc(CN2CCC2(C)C(=O)Nc2cccc(NS(C)(=O)=O)c2)c1OC (configuration not stated)	i	i	i	i	i	67.3
COc1ccc(/C=C2\C(=O)ON=C2c2ccccc2)cc1	i	i	i	i	i	i
CCOC(=O)CC(=O)NC(CC(=O)OC)c1ccc(C(C)C)cc1 (configuration not stated)	i	i	i	i	i	i
CCOC(=O)C1=CCC(c2cccs2)N(S(=O)(=O)c2ccc(C)cc2)C1 (configuration not stated)	i	i	i	i	i	i
COc1cccc(CN(C)C(=O)CNC(=O)c2ccc(-c3ccccc3)cc2)c1OC	i	i	i	i	i	51
CC(C)(C)C1CCC2(CC1)C(C#N)=C(SCC(=O)NC1CCCCC1)NC(=O)C2C#N (configuration not stated)	i	i	i	i	i	i
Cc1ccc2cc(CCNC(=O)CC(C)(C)C)c(=O)[nH]c2c1C	i	i	i	i	i	i
CCOc1ccc2c(C)nc(NC3=NC(C)(C)C=C(C)N3)nc2c1	i	i	i	i	i	i
C[N+](C)(CCOc1ccccc1)Cc1ccccc1 (tested in a mixture with another compound)	71	i	i	i	i	i
Cc1cc(C)n2nc(C(=O)Nc3cc(S(=O)(=O)N4CCCCC4)ccc3C)nc2n1	i	i	i	i	i	i
CN(C)CCC1(C2=CCCC2)CC/C(=C/c2ccc(Cl)cc2)C1=O (configuration not stated)	i	i	i	95	i	i
Cc1cc(C)cc(C(=O)NCC(=O)OCN2C(=O)c3ccccc3C2=O)c1	i	i	i	51.6	i	i
COc1cc2cc3c(N)c(C(=O)Nc4sc(C)c(C)c4C#N)sc3nc2cc1OC	i	89.4	i	i	-99.5	i
O=C1/C(=C/Nc2ccc3c(c2)OCO3)CCc2ccccc21	i	i	i	i	-53	i
SMILES	TROY signal inh	CF NFkB block	HIF-2a inh	Peg3 promoter	KKLEB cytotox	TWEAK Fn14 block
Cc1ccc(-c2nc(=S)c3c(n2Cc2cccnc2)CC(C)(C)OC3)cc1	i	i	i	i	i	74.0
CCOC(=O)CCC(=O)Nc1ccc(S(=O)(=O)N2CCCCC2)cc1	i	i	i	i	i	i
CCc1ccc(S(=O)(=O)N(C(=O)c2ccncc2)c2ccc(OC(=O)c3ccncc3)cc2)cc1	54	i	i	i	i	i
CCc1cc2c(COC(=O)c3cccc(S(C)(=O)=O)c3)cc(=O)oc2cc1O	i	i	i	i	i	56
Cn1nc(-c2ccc(Cl)cc2)c2cc(C(=O)N3CCN(c4ccccn4)CC3)sc21	52	i	i	i	i	79
O=C(CN1C(=O)c2ccccc2C1=O)Nc1cccc(O)c1	i	i	i	i	i	i
Cc1nnc(NC(=O)c2ccc(S(=O)(=O)N3CCOCC3)cc2)s1	i	i	i	i	i	i
COC(=O)c1cccc(NC(=O)/C=C/c2ccc([N+](=O)[O-])cc2)c1	i	i	i	i	i	i
COc1ccc(NC(=S)NC23CN4CN(CN(C4)C2)C3)c(OC)c1	i	i	i	i	i	i
O=C(O)CCCN1C(=O)/C(=C\c2ccco2)SC1=S	i	i	55	i	i	i
COc1cccc(NC(=O)C2CCN(S(=O)(=O)c3ccc4c(c3)NC(=O)C(C)S4)CC2)c1 (configuration not stated)	i	i	i	i	i	i
COC(=O)C1=C(C)N(Cc2ccccc2)C(=NCCc2cccnc2)N[C@H]1c1ccc(Br)cc1	i	i	i	94	i	i
O=C1C(Cl)=C(NCCc2ccccc2)C(=O)c2ccccc21	i	i	i	62.8	i	i
O=C(NC(=O)c1ccccc1O)c1ccc(C(F)(F)F)cc1	i	i	i	i	i	i
c1ccc(-c2cn3c4c(sc3n2)CCCC4)cc1	72	i	i	53!	-58	89
O=C(CCNc1ccc(Br)cc1)c1cccc([N+](=O)[O-])c1	i	i	i	i	i	i
CC(C)CC(N)c1csc(NC(=O)Nc2ccccc2Cc2ccccc2)n1 (configuration not stated)	i	i	i	86	i	i
O=C(NC(c1ccc(F)cc1)c1cnccn1)C1CCN(CCOc2ccc(Cl)cc2Cl)CC1 (configuration not stated)	i	i	i	i	i	i
COc1ccccc1NCC(O)Cn1c2ccccc2c2ccccc21 (configuration not stated)	i	i	i	i	i	i
COc1ccc2c(c1)[nH]c1c(N3CCSCC3)ncnc12	63.5	i	i	i	i	i
c1cnc2ccc(C(c3nnnn3C3CCCC3)N3CCN(c4nc5ccccc5s4)CC3)cc2c1 (configuration not stated)	i	i	i	i	i	i
CCOc1ccc(N(C(=O)/C=C/C(=O)Nc2cc(C)on2)C(C(=O)NC2CCCC2)c2ccccc2C)cc1 (configuration not stated)	i	i	i	i	i	i
CC1=C(C#N)C(=O)NC(=O)/C1=C/c1ccc(-c2ccc(S(N)(=O)=O)cc2)o1	i	i	i	i	i	i
O=C(CCCN1C(=O)/C(=C/c2ccc3c(c2)OCO3)SC1=S)Nc1ccc(C(=O)O)cc1	i	i	69	i	i	i
C=CCNc1nc(N)c(C(=C(C#N)C#N)c2ccc(Br)cc2)s1	i	i	i	55.9	i	i
O=C(c1ccc(N2CCCC2=O)cc1)N1CCN(c2ccccc2O)CC1	i	i	i	i	i	i
O=C(O)c1ccc(NC2=C(n3nnc4ccccc43)C(=O)c3ccccc3C2=O)cc1	i	i	i	i	i	i
